Test results taken from PubChem BioAssay (NCATS).
Records with an inconclusive call do not appear. Where a call stands in place of a potency, no number is given. Unmarked numbers belong to inactive results. Activity calls are given as the source filed them. Calls come from the whole dose curve; as a rule, active = well fitted curve in the direction sought with a large enough effect; inconclusive = small, poorly fitted or top-dose-only effect, or another doubt; inactive = no such curve, though single readings can be large; an effect the other way counts as inactive or inconclusive.

molecular target: Rap guanine nucleotide exchange factor 3 (Homo sapiens) (UniProt O95398); test: Confirmatory qHTS for agonist of cAMP-regulated guanine nucleotide exchange factor 3 (EPAC1) (AID 1645881); conditions: EPAC1 Rap1B BODIPY-GDP exchange fluorescence; series mostly up to 154 µM;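 note: EPAC1 catalysed release of BODIPY-GDP from Rap1B seen as fluorescence loss; nearly all actives have a fitted effect of over 75% in size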
Sequence (O95398 whole entry, looked up): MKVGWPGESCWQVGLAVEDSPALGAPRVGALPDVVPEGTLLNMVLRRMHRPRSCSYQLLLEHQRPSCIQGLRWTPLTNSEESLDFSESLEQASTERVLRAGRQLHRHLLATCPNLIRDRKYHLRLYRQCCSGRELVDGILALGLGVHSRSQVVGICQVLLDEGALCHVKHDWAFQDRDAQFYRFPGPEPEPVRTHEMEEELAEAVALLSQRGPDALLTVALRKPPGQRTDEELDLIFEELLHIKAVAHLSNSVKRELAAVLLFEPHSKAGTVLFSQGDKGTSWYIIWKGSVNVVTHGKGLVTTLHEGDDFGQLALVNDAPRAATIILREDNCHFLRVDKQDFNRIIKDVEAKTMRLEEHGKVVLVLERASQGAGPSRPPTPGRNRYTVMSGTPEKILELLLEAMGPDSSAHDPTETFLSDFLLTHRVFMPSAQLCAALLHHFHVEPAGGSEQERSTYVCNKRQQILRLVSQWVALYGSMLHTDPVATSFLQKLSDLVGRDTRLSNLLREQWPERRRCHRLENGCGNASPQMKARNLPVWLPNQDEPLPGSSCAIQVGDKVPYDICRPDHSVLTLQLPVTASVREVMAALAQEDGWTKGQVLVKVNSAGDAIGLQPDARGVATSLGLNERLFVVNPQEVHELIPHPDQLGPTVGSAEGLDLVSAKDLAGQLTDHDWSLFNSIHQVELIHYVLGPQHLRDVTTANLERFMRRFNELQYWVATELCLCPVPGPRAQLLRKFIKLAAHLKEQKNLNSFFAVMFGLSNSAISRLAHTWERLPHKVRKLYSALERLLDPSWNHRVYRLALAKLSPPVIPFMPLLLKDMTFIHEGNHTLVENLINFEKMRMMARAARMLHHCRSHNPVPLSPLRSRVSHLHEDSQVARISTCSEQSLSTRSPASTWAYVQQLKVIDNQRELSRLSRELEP

SMILES	Potency
Cc1cc(C)cc(NC(=O)c2sc3nc(-c4ccccc4)cn3c2C)c1	inactive
COc1ccc(C2CN=NC23CCc2ccccc2C3=O)cc1 (stereo not given)	inactive
COc1cc(-c2noc(C)c2-c2ccc3[nH]ccc3c2)cc(OC)c1OC	inactive
CN(CCc1ccccc1)C(=O)c1cc(COc2cccc(C(F)(F)F)c2)on1	inactive
Cc1ccc(C2SCC(=O)N2Cc2ccccc2)cc1 (stereo not given)	inactive
Cc1ccc2c(/C=C/c3c[nH]c4ccccc34)ccnc2c1C	inactive

molecular target: Rap guanine nucleotide exchange factor 4 (Homo sapiens) (UniProt Q8WZA2); test: Confirmatory qHTS for agonist of cAMP-regulated guanine nucleotide exchange factor 4 (EPAC2) (AID 1645884); conditions: EPAC2 GEF activity, Rap1B-BODIPY-GDP fluorescence; series mostly up to 154 µM;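 note: nucleotide exchange releases bodipy-GDP from Rap1 and this lowers its fluorescence; nearly all actives have a fitted effect of over 65% in size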
Sequence (Q8WZA2 whole entry, looked up): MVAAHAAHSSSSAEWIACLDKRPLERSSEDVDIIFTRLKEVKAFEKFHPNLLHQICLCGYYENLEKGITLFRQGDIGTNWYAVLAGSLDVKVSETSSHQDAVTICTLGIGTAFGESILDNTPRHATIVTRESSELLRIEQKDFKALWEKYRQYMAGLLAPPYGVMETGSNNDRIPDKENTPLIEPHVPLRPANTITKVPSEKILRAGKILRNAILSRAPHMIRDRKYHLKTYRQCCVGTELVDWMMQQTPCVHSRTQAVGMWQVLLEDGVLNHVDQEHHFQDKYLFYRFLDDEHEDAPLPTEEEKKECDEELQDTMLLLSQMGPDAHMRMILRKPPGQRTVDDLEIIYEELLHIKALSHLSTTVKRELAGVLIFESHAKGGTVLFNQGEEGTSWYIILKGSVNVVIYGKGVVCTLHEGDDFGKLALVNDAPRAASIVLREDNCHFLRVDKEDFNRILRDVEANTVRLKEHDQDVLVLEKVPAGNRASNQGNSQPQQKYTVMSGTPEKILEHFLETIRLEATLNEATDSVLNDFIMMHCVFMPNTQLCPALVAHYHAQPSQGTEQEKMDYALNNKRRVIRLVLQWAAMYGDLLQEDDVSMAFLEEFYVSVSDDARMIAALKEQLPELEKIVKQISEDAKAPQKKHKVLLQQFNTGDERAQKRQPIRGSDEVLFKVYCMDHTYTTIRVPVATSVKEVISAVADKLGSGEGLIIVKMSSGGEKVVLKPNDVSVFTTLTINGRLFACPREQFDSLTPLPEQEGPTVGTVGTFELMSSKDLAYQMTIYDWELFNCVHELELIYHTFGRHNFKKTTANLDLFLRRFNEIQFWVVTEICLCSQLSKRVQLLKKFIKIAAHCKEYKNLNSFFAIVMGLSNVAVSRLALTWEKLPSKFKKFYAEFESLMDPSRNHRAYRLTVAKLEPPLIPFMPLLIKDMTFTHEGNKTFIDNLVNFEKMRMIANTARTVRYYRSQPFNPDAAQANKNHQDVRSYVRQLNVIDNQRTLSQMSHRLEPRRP

SMILES	activation	Potency
COC(=O)c1cc(Br)c(=O)n(CCC2=CCCCC2)c1	0% [at 17.1 µM, percent relative to cAMP agonist control]	
C=CCn1c(N)c(S(=O)(=O)c2cccs2)c2nc3ccccc3nc21		inactive
Cc1[nH]c2ccccc2c1/C=C/c1ccc2ccccc2n1		inactive
CCCCOC(=O)Nc1ccc(S(=O)(=O)Nc2nccs2)cc1		inactive
Cc1cc(/C=C/c2ccnc3ccccc23)ccc1N(C)C		inactive
C/C=C(\C)C(=O)OC1C(OC(=O)C2(C)OC2C)c2cc3ccc(=O)oc3cc2OC1(C)C (stereo not given)		inactive
C(=C\c1ccnc2ccccc12)/c1ccc2ccccc2n1		inactive
COc1cccc(CN(C)C(=O)c2cnn(-c3ncc4c(n3)-c3ccccc3CCC4)c2C)c1		inactive
Cc1nc(C)n(CC(=O)NCC2Cc3cc(-c4cccc(OC(F)(F)F)c4)ccc3O2)n1 (stereo not given)		inactive
CCc1ccc([C@@H]2CC=C(C(=O)O)[C@H](c3ccc(Br)cc3)N2S(=O)(=O)c2ccc(C)cc2)cc1	-5.28% [at 17.1 µM, percent relative to cAMP agonist control]	
C[C@@H]1CCC(=O)N(CC[C@H](Oc2ccccc2)c2ccccc2)CC1		inactive
O=C(CN1Cc2ccccc2OC(c2ccsc2)C1)N1CCN(Cc2ccc3c(c2)OCO3)CC1 (stereo not given)		inactive
CCOC(=O)C1CCCN(C(=O)c2cnn(-c3nccc(-c4cc(C)sc4C)n3)c2C)C1 (stereo not given)		inactive
Cc1ccc(C)c(N2CCN(C(=O)CCc3nc(-c4ccc(Cl)cc4)no3)CC2)c1		inactive
CN1CC(O)C2=CC(=O)C(=O)C=C21 (stereo not given)		inactive
Cn1c(O)c(N=NC(=O)c2ccccc2O)c2ccccc21		inactive
COc1ccc(C(=O)c2ccc(Br)cc2)c2ccccc12		inactive
O=c1c2ccccc2oc2ccc(Oc3ccccc3)cc12		inactive
Cc1cc(C(=O)NCc2nc(-c3cccc(NC(=O)c4ccccc4)c3)oc2C)nc(C)n1		inactive
Cc1cccc(N(C(=O)c2csnn2)C(C(=O)NCc2ccccc2)c2cccs2)c1 (stereo not given)		inactive

SMILES	activation	Potency
COc1ccc(C(=O)NC2CCCc3ccccc32)c(OC)c1OC (stereo not given)	0% [at 17.1 µM, percent relative to cAMP agonist control]	
CC(C)C[C@@H](COc1ccccc1)N1CCN(Cc2ccccc2)CCC1=O		inactive
Cc1ccc2c(/C=C/c3ccc(N(C)C)cc3)ccnc2c1C		inactive
Cc1cc(C)c2nccc(/C=C/c3ccc(N(C)C)cc3)c2c1		inactive
CC/C(=C/c1ccccc1OC)c1cc(-c2ccccc2)cc2oc3ccccc3c12		inactive
Cn1cc(/C=C/c2ccc3ccccc3n2)c2ccccc21		inactive
O=C(Nc1ccc(Cl)cc1)N[C@@H]1CC[C@H](CCNS(=O)(=O)c2ccccc2F)O[C@@H]1CO		inactive
CCc1ccc2c(c1)C(NC(C)=O)C(=O)N2CCN1CCOCC1 (stereo not given)		inactive
COCCN(CCOC)c1nc(-c2ccccc2)nc2ccccc12		inactive
Cc1ccc(S(=O)(=O)N2[C@@H](c3cccc(Cl)c3)C(C(=O)O)=CC[C@H]2c2ccc(C(C)C)cc2)cc1		inactive
CC(C)(C)[C@H]1CCC(=O)N([C@H](CN=[N+]=[N-])Cc2ccccc2)CC1		inactive
Cc1ccc2nccc(/C=C/c3ccc(N(C)C)cc3)c2c1		inactive
Cc1cnc2ccccc2c1/C=C/c1ccc(N(C)C)cc1		inactive
COc1cc(CCN(C(=O)c2cccc(S(C)(=O)=O)c2)C(CCc2ccccc2)c2nc3ccccc3[nH]2)cc(OC)c1 (stereo not given)		inactive
Cc1cc(C)cc(NC(=O)c2sc3nc(-c4ccccc4)cn3c2C)c1		inactive
COc1ccc(C2CN=NC23CCc2ccccc2C3=O)cc1 (stereo not given)		inactive
COc1cc(-c2noc(C)c2-c2ccc3[nH]ccc3c2)cc(OC)c1OC		inactive
CN(CCc1ccccc1)C(=O)c1cc(COc2cccc(C(F)(F)F)c2)on1		inactive
Cc1ccc(C2SCC(=O)N2Cc2ccccc2)cc1 (stereo not given)		inactive
Cc1ccc2c(/C=C/c3c[nH]c4ccccc34)ccnc2c1C		inactive

molecular target: Rap guanine nucleotide exchange factor 4 (Homo sapiens) (UniProt Q8WZA2); test: Confirmatory qHTS for antagonist of cAMP-regulated guanine nucleotide exchange factor 4 (EPAC2) (AID 1645885); conditions: EPAC2 Rap1B-BODIPY-GDP exchange fluorescence, biochemical; series mostly up to 12.7 µM; note: nearly all actives have a fitted effect of over 25% in size; note: potency is the fitted concentration of half-maximal effect

SMILES	Potency
Cc1nc(C)n(CC(=O)NCC2Cc3cc(-c4cccc(OC(F)(F)F)c4)ccc3O2)n1 (stereo not given)	44.1 µM (active)
Cc1ccc(C)c(N2CCN(C(=O)CCc3nc(-c4ccc(Cl)cc4)no3)CC2)c1	inactive
Cn1c(O)c(N=NC(=O)c2ccccc2O)c2ccccc21	inactive
COc1ccc(C(=O)NC2CCCc3ccccc32)c(OC)c1OC (stereo not given)	inactive
CC(C)C[C@@H](COc1ccccc1)N1CCN(Cc2ccccc2)CCC1=O	62.2 µM (active)
CC/C(=C/c1ccccc1OC)c1cc(-c2ccccc2)cc2oc3ccccc3c12	inactive
O=C(Nc1ccc(Cl)cc1)N[C@@H]1CC[C@H](CCNS(=O)(=O)c2ccccc2F)O[C@@H]1CO	inactive
CCc1ccc2c(c1)C(NC(C)=O)C(=O)N2CCN1CCOCC1 (stereo not given)	inactive
COc1cc(CCN(C(=O)c2cccc(S(C)(=O)=O)c2)C(CCc2ccccc2)c2nc3ccccc3[nH]2)cc(OC)c1 (stereo not given)	inactive
